EWS-Fli inh: EWS/Fli-driven NR0B1 reporter inhibitors, primary screen, A673 cells, NR0B1 luciferase, luminescence, MLPCN library; viability-normalised; inhibition, % at 12.6 µM; 0.67% of 350,000 active; AID 651661, 2012;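 active = mean inhibition of at least 50% after viability correction, with every replicate also passing that limit; inconclusive = mean reaches 50% but only one of two replicates passes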;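 note: firefly luciferase signal divided by Alamar Blue viability fluorescence both relative to DMSO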
Peg3 promoter: Peg3 promoter-driven luciferase inhibitors, primary screen, cell-based, HeLa, luciferase luminescence. inhibition, % at 20 µM. AID 588405, 2011. 1.7% of 360,000 active. HeLa PEG-Prom luciferase reporter, overnight;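 active = inhibition of at least 50% at 20 µM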
Shn3 inh set2: reduction of Shn3 3'UTR firefly luciferase signal, primary screen, Schnurri-3 inhibitor project, cell-based, Clone20 osteoblasts, set 2 | Clone20 osteoblast Shn3 3'UTR firefly luciferase, 24 h | inhibition, % at 12.5 µM | 0.52% of 360,000 active | AID 588674, 2011;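 active = mean inhibition of at least 75% with every replicate also reaching 75%; inconclusive = mean inhibition at least 75% but some replicate below; inactive = mean inhibition below 75%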
MITF TRPM1 inh: inhibitors of MITF-dependent TRPM1 promoter reporter, primary screen, cell-based, SK-MEL-5, single point, luciferase; AID 488899, 2010; 0.83% of 330,000 active; SK-MEL-5 TRPM1 promoter luciferase, 24 h; inhibition, % at 12.5 µM;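 active = mean inhibition across replicates of 60% or more, whatever share of single replicates reaches that level; inconclusive = some that reach 60%, reason not given; inactive = mean inhibition across replicates below 60%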
ABHD5-PLIN5 inh: ABHD5-PLIN5 interaction inhibitors, primary screen, cell lysate, split luciferase complementation, luminescence | Perilipin-5 (Homo sapiens) + 1-acylglycerol-3-phosphate O-acyltransferase ABHD5 (Homo … | Split G. princeps luciferase complementation, 4 h | inhibition, % at 4 µM | 0.78% of 360,000 active;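 active = inhibition above the mean inhibition across every tested compound plus 3 SD, cut at about 22% in these data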
Target sequence (Q00G26 whole entry, looked up): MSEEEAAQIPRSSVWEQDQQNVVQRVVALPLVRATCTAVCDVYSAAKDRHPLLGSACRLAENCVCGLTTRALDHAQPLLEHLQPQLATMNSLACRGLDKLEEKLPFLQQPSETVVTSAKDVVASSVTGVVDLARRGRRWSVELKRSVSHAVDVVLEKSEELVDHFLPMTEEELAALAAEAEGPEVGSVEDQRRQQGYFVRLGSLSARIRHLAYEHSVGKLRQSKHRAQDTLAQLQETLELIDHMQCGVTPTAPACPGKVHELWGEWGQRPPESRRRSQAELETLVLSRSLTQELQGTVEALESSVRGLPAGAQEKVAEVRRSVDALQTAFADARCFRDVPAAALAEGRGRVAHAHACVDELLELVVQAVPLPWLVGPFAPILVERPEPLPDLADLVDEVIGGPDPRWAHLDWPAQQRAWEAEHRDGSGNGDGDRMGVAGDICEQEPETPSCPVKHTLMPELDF
Target sequence (Q8WTS1 whole entry, looked up): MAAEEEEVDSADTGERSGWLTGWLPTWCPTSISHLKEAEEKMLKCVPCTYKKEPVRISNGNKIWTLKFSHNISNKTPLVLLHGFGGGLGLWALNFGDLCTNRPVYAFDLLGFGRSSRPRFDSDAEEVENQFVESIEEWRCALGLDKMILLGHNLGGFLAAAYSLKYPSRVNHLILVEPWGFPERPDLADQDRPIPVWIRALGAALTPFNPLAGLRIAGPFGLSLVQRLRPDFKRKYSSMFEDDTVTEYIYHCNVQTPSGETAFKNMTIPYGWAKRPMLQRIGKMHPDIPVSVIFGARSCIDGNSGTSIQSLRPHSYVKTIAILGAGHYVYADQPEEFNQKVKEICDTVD
PAX8 inh HTS: inhibitors of PAX8-driven TPO luciferase reporter, primary screen, RMG-I cells, single concentration; AID 652154, 2013; inhibition, % at 12.6 µM; 1.2% of 360,000 active; SteadyGlo, 24 h;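 active = mean replicate inhibition at least 60% with every replicate also reaching 60%; inconclusive = only one of the two criteria is met; inactive = mean below 60% and not all replicates reaching 60%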;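 note: luciferase light reporting Pax8 driven TPO promoter activity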
Of the large screens only hits and unclear results are named; the others gave an inactive call. Shown are actives, neighbours in structure and some others; about 3% of the full set was active somewhere.

CC1=CC(C)(C)N=C(Nc2nc(C)c3cc(C)cc(C)c3n2)N1	Peg3 promoter 61
O=C(N[C@@H]1C=C[C@@H](CC(=O)N2CCOCC2)O[C@@H]1CO)c1ccc2c(c1)OCO2	none (no result: Peg3 promoter, Shn3 inh set2, MITF TRPM1 inh, ABHD5-PLIN5 inh)
OCc1ccccc1SSc1ccccc1CO	ABHD5-PLIN5 inh 48.4 (no result: Shn3 inh set2, MITF TRPM1 inh)
O=C(Oc1ccc2c(c1)OCC2=O)c1ccc(Cl)cc1	none
O=C([C@H]1[C@H](CO)[C@H]2Cn3c(ccc(-c4cccnc4)c3=O)[C@H]2N1CC1CC1)N1CCCCC1	none (no result: Peg3 promoter, Shn3 inh set2, MITF TRPM1 inh, ABHD5-PLIN5 inh)
O=c1[nH]c(C2CCN(S(=O)(=O)c3ccccc3F)CC2)nc2c1nnn2Cc1ccc2c(c1)OCCO2	Peg3 promoter 60
Cc1ccc(C)c(N2CCN(C(=S)Nc3ccc4nc(N5CCN(C)CC5)cc(C)c4c3)CC2)c1	MITF TRPM1 inh 84.7
COc1ccc(-c2cc(C(=O)N(C)CC(=O)Nc3ccccc3C(F)(F)F)c3ccccc3n2)cc1OC	none
CC(C)C[C@@H](CN1CCCC1CN1C(=S)NC[C@@H]1Cc1ccccc1)N1C[C@H](Cc2ccc(O)cc2)N(CC2CCCCC2)C1=S (stereo partly drawn)	none (no result: Peg3 promoter, Shn3 inh set2, MITF TRPM1 inh)
CCCN1C[C@H](C)[C@H](OC)CN(C)C(=O)c2cc(NC(=O)Nc3c(C)noc3C)ccc2OC[C@@H]1C	none (no result: Peg3 promoter, Shn3 inh set2, MITF TRPM1 inh, ABHD5-PLIN5 inh)
COC(=O)c1cc(=O)n(CCc2ccc(OC)cc2)c(=Nc2ccc(F)c(Cl)c2)s1	Peg3 promoter 82
Cc1cc(C)c(NC(=S)NC(NC(=O)c2ccccc2)C(Cl)(Cl)Cl)c(C)c1 (stereo not drawn)	Peg3 promoter 69 (no result: EWS-Fli inh)
C[C@@H]1CN([C@@H](C)CO)C(=O)c2cc(NC(=O)Nc3ccc4c(c3)OCO4)ccc2O[C@@H]1CN(C)Cc1ccc(-c2ccccc2)cc1	none (no result: Peg3 promoter, Shn3 inh set2, MITF TRPM1 inh, ABHD5-PLIN5 inh, PAX8 inh HTS)
O=C(Nc1ccc(N2CCN(C(=O)c3ccc(Cl)cc3)CC2)cc1)c1ccc2c(c1)OCCO2	Shn3 inh set2 89, MITF TRPM1 inh 73 (no result: EWS-Fli inh, PAX8 inh HTS)
Cc1ccc(S(=O)(=O)N2CCN(C(=O)C3CCN(c4ncnc5sc(C)c(C)c45)CC3)CC2)c(C)c1	Shn3 inh set2 92
C[C@@H]1CN([C@@H](C)CO)C(=O)c2cc(NS(=O)(=O)c3ccccc3)ccc2O[C@@H]1CN(C)S(=O)(=O)c1ccc(F)cc1	none (no result: Peg3 promoter, Shn3 inh set2, MITF TRPM1 inh, ABHD5-PLIN5 inh)
C[C@@H]1CN([C@H](C)CO)C(=O)c2cc(NC(=O)c3ccccc3)ccc2O[C@@H](C)CCCCO[C@H]1CN(C)C(=O)Nc1ccc2c(c1)OCO2	none (no result: Peg3 promoter, Shn3 inh set2, MITF TRPM1 inh, ABHD5-PLIN5 inh)
Cc1ccc(C)c(NC(=O)COC(=O)c2cccc3c2C(=O)c2ccccc2C3=O)c1	PAX8 inh HTS 63.8
COc1ccc(-c2noc(CCCC(=O)O)n2)cc1	MITF TRPM1 inh 66.5 (no result: EWS-Fli inh, PAX8 inh HTS)
C[C@@H]1CN([C@H](C)CO)C(=O)c2cc(NC(=O)NC3CCCCC3)ccc2O[C@@H](C)CCCCO[C@@H]1CN(C)Cc1ccc(Cl)c(Cl)c1	PAX8 inh HTS 71 (no result: Peg3 promoter, Shn3 inh set2, MITF TRPM1 inh, ABHD5-PLIN5 inh)
CCC(=O)N1CC2(C1)[C@H](c1ccc(-c3ccccc3OC)cc1)[C@H](CO)N2C(C)=O	none (no result: Peg3 promoter, Shn3 inh set2, MITF TRPM1 inh, ABHD5-PLIN5 inh)
C[C@@H]1CCCCO[C@H](CN(C)C(=O)C2CCCCC2)[C@@H](C)CN([C@H](C)CO)C(=O)c2cc(NC(=O)Nc3ccccc3)ccc2O1	none (no result: Peg3 promoter, Shn3 inh set2, MITF TRPM1 inh, ABHD5-PLIN5 inh)
O=C(Nc1ccc([N+](=O)[O-])cc1)Nc1nc(-c2ccc(Cl)s2)cs1	Peg3 promoter 69, Shn3 inh set2 inconclusive, MITF TRPM1 inh 72, PAX8 inh HTS 106
O=C(O)COc1ccccc1C(Nc1cccnc1)c1cc(Cl)c2cccnc2c1O (stereo not drawn)	ABHD5-PLIN5 inh 26 (no result: EWS-Fli inh, PAX8 inh HTS)
OC[C@H]1O[C@@H](n2cnc3c(Nc4ccccc4)ncnc32)[C@H](O)[C@@H]1O	none
CC(C)NC(=O)N[C@H]1CC[C@@H](CCNC(=O)C2CCOCC2)O[C@H]1CO	none (no result: Peg3 promoter, Shn3 inh set2, MITF TRPM1 inh, ABHD5-PLIN5 inh)
Cc1ccc(Cn2ccc(NC(=O)c3nn(C)cc3[N+](=O)[O-])n2)cc1	Shn3 inh set2 inconclusive
Cc1ccc(Cl)cc1N1CCN(C(=O)C2CCN(S(=O)(=O)c3cccnc3)CC2)CC1	none (no result: EWS-Fli inh, PAX8 inh HTS)
COCCN(C(=O)COC(=O)/C=C/c1nc2ccccc2s1)c1c(N)n(Cc2ccccc2)c(=O)[nH]c1=O	PAX8 inh HTS 76.5
O=C1C(C2=C(O)c3ccccc3C2=O)=Nc2ccccc21	MITF TRPM1 inh 66 (no result: EWS-Fli inh, PAX8 inh HTS)

Source: PubChem BioAssay
